# Measurements: the supplement of paper PMC3414501
# Structures can show the parent of a compound that is named as a salt.
# Test system: S. cerevisiae BY4741 (wild-type), vegetative growth in YPD
# Test: growth sensitivity score (doubling time z-score vs DMSO controls); higher = slower growth, strongly negative scores also mark growth inhibition (complete suppression), active = hit call of the paper
# Conditions: stock concentration (mM, diluted 1:100): 10.1; in the data active = 2 or more and inactive = the rest
# Outline: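 Yeast (Saccharomyces cerevisiae BY4741 and AD1-9) was grown in rich medium in microtiter plates from a starting OD600 of 0.065, with optical density read every 15 min over 24 hours. The growth sensitivity score was the difference between compound and solvent-only means, divided by the solvent-only standard deviation. Every experiment had eight solvent-only wells.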
row,Structure (SMILES),growth sensitivity score
1,CC(NC(C)(C)C)C(=O)c1cccc(Cl)c1 (stereo unspecified) [Amfebutamone hydrochloride],-0.7 (inactive)
2,C[C@]12C/C(=C/O)C(=O)C[C@@H]1CC[C@@H]1[C@@H]2CC[C@@]2(C)[C@H]1CC[C@]2(C)O [Oxymetholone],9.13 (active)
3,CC[C@@H](C(N)=O)N1CCCC1=O [Levetiracetam],-1.26 (inactive)
4,C[C@]12CC[C@H](O)CC1=CC[C@@H]1[C@@H]2CC[C@@]2(C)[C@H]1CC[C@]2(C)O [Methylandrostenediol],0.35 (inactive)
5,CCOC(=O)c1cncn1[C@H](C)c1ccccc1 [Etomidate],2.21 (active)
6,COc1ccc2[nH]cc(C3=CCNCC3)c2c1,-0.36 (inactive)
